# High-throughput results as filed in PubChem BioAssay.
# KB-3-1 tox: KB-3-1 parental cell cytotoxicity; KB-3-1 viability, CellTiter-Glo ATP luminescence, 72 h; Potency, µM (titrated, usually from 46.1 µM), usual class: cytotoxic; 400,000 tested, 1.4% active; AID 1347075; note: nearly all actives have a fitted effect of over 60% in size
#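 Cells are dispensed, compounds pinned in, plates held at 37 °C for 72 h, then CellTiter-Glo is added and luminescence read after 10 minutes. Cell line: parental KB-3-1 in phenol-red-free DMEM, 10% FBS.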
# MCF10A rereplic: DNA re-replication induction in MCF 10a cells. MCF 10A DNA re-replication, Hoechst nuclear intensity, 48 h. Potency, µM (titrated, usually from 46.1 µM), usual class: activators. 350,000 tested, 2.9% active; note: nearly all actives have a fitted effect of over 50% in size
# SW480 rerep: induces DNA re-replication in SW480 colon adenocarcinoma cells; SW480 DNA re-replication, Hoechst DNA content imaging, 48 h; Potency, µM (top dose mostly 46.1 µM), most hits filed as activators; 340,000 tested, 1.8% active; AID 624297; note: nearly all actives have a fitted effect of over 55% in size
#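 SW480 cells exposed to compounds for 48 hr at 37 C, 5% CO2, then Hoechst-stained 40 min. Nuclear DNA content imaged by fluorescence scanning (405 nm excitation, 500-530 nm emission); re-replication scored as increased high-intensity nuclei.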
# KB-V1 MDR tox: KB-V1 MDR subline cytotoxicity. KB-V1 MDR cells viability, CellTiter-Glo, 72 h. Potency, µM (highest dose often 46.1 µM), actives largely listed as cytotoxic. 400,000 tested, 3.4% active; note: nearly all actives have a fitted effect of over 60% in size
#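 Following 72 h at 37 degrees C with compound, KB-V1 cell viability was read by CellTiter-Glo luminescence, medium being phenol-red-free DMEM plus 10% FBS; concentration-response parameters came from normalized, curve-fitted qHTS data.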
# HT1080NT lethal: kills 2HG-producing HT-1080-NT fibrosarcoma cells; HT-1080-NT fibrosarcoma viability, CellTiter-Glo ATP luminescence, 48 h; Potency, µM (series often up to 46.1 µM), most hits filed as cytotoxic; 360,000 tested, 1.6% active;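 note: NT is the 2HG producing partner of a matched IDH1 knockdown line; nearly all actives have a fitted effect of over 55% in size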
#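 Compounds were tested in concentration-response format on HT-1080-NT cells for 48 hours at 37 degrees C. Cell viability came from CellTiter-Glo luminescence; curves were classified by r2, response magnitude and activity.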
# HT1080 IDH1KD tx: HT-1080 IDH1 knockdown cell toxicity (counter line) | HT-1080 IDH1 knockdown viability, ATP luminescence, 48 h | Potency, µM (highest dose often 46.1 µM), usual class: cytotoxic | 360,000 tested, 2% active | AID 686971
#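 % activity derives from luminescence (CellTiter-Glo), normalised to DMSO and no-cell wells. HT-1080-IDH1KD cells, 750/well, had 48 h compound exposure at 37 °C.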
# A number is an active result; - = inactive; ? = inconclusive; . = not tested or not shown; ! = a repeat was not active; [ ] = remark or other dose. Shown are actives, neighbours in structure and some others; about 8% of the full set was active somewhere. Calls come from the whole dose curve; as a rule, active = well fitted curve in the direction sought with a large enough effect; inconclusive = small, poorly fitted or top-dose-only effect, or another doubt; inactive = no such curve, though single readings can be large; an effect the other way counts as inactive or inconclusive.
SMILES,KB-3-1 tox,MCF10A rereplic,SW480 rerep,KB-V1 MDR tox,HT1080NT lethal,HT1080 IDH1KD tx
COc1ccccc1-n1c(N)c(C(=O)NCC2CCCO2)c2nc3ccccc3nc21 (stereo not given),-,?,11µM,-,-,-
O=C(Nc1nc2ccccc2[nH]1)C1CCCO1 (stereo not given),-,?,-,-,-,-[9.24 µM]
CN1CCc2c(c3cnc4cc(Cl)ccc4c3n2C)C1,-,.,.,-,.,.
Cc1[nH]ccc2cc3nc4ccccc4c3cc12,?,.,.,10µM,15µM,?
NC(=O)c1sc2nc3c(c(-c4cccnc4)c2c1N)CCC3,-,-,-,-,-,-
CCCCN(CC(=O)Nc1c(C)cccc1CC)C(=O)SCC,-,-,-[9.22 µM],?,-,-
Cc1sc(NC(=O)c2ccco2)c(CN2CCN(Cc3ccccc3)CC2)c1C,?,23µM,?,?,-,?
CC(=O)c1ccc(NC(=O)CN(C)S(=O)(=O)c2cnc[nH]2)cc1,-,.,.,-,.,.
O=C1OC(CO)C(O)C(O)C1O (stereo not given),.,-,-,.,.,.
COc1ccc(-n2ncc3c(=O)n(CC(=O)N4CCCc5ccccc54)cnc32)cc1,?,-,-,?,-,-
Cc1ccc(-c2[nH]ncc2/C=N/n2c(C)nc3ccccc3c2=O)cc1,-,?,-,-,-,-
CCNC(=O)/C(C#N)=C/c1c(N2CC(C)OC(C)C2)nc2ccccn2c1=O (stereo not given),-,-,-,?,-,-
COC(=O)CCc1sc(Nc2ccc(OC)cc2)nc1-c1ccc(OC)cc1,-,.,.,?,.,.
CCOc1ccc(NC(=O)C2CCCN(S(=O)(=O)c3c(C)noc3/C=C/N(C)C)C2)cc1 (stereo not given),-,.,.,-,.,.
CCOC(=O)c1cc(-c2ccc(C)cc2)n(CC(=O)NC2CCCCCC2)c1C,?,.,.,-,.,.
CCSc1nc2c([nH]c3ccccc32)c(=O)n1C,-,-,-,-,-,-
CCOC(=O)c1cccc(NC(=O)C(C)n2nc(C)c3c(C)n(-c4ccccc4)nc3c2=O)c1 (stereo not given),-,.,.,-,.,.
COc1ccc(NS(=O)(=O)c2cc(OC)ccc2NC(=O)c2cc(C)oc2C)cc1,?,13µM,13µM,?,5.8µM,5.8µM
COc1ccc(C(=O)CSc2nnc(CNC(=O)c3ccc(S(=O)(=O)N(C)C)cc3)o2)cc1,-,-,-,-,-,-
CN(C)c1ccc(/C=C/c2ccnc3ccc(Br)cc23)cc1,-,.,.,-,.,.
COc1ccc(C)cc1N(C(=O)c1ccccc1)c1nc2ccccc2s1,-,-,-,-,-,-
CCOC(=O)c1c(NC(=O)/C=C/c2ccc(C)cc2)sc(C(C)=O)c1C,-,.,.,?,.,.
COc1ccc(NC2=C(NCCO)C(=O)c3ccccc3C2=O)cc1,?,?,18.4µM,20.6µM,13µM,8.2µM
COc1ccc(/C=C(\C#N)c2nc3ccc(C)cc3[nH]2)cc1Oc1ccc(C(F)(F)F)cc1[N+](=O)[O-],-,23µM,?,?,-,-
Cc1cc(C(=O)OCC(=O)NNC(=O)c2cccs2)ccc1[N+](=O)[O-],-,?,11.6µM,-,-,-
SMILES,KB-3-1 tox,MCF10A rereplic,SW480 rerep,KB-V1 MDR tox,HT1080NT lethal,HT1080 IDH1KD tx
O=C(Nc1ccc(Oc2ccccc2)cc1)c1csc([C@@H]2C[C@H](O)[C@@H](CO)O2)n1,-,.,.,-,?,2.59µM
CCOC(=O)N1CCC(NC(=O)c2ccc3c(c2)N(Cc2ccc(Cl)cc2)C(=O)c2ccccc2S3=O)CC1 (stereo not given),?,.,.,-,.,.
COc1cc(CN(C(=O)COc2ccc(F)cc2)c2ccccn2)cc(OC)c1OC,-,.,.,-,.,.
O=C(NCc1cccnc1)C1CC2c3ccccc3C1c1ccccc12 (stereo not given),-,-,-,-,-,-
Oc1ccccc1-c1nc(NCc2ccccc2)c2ccccc2n1,-,?,-,-,?,-
O=C1C(=O)N(CCS(=O)(=O)c2ccccc2)c2ccc(Cl)cc21,16µM,?,?,-,?,?
CCO[C@H]1OC(C(=O)NCc2nc3ccccc3[nH]2)=C[C@@H](c2ccc(Br)cc2)[C@@H]1CCCO,-,-,-,-,?,-
Cc1ccc(-c2noc(-c3ccc(N4CCOCC4)c([N+](=O)[O-])c3)n2)cc1,-,.,.,-,.,.
COc1ccc2c(c1)OC[C@H]1[C@H]2N2C(=O)c3cc(OC)ccc3NC(=O)[C@@]2(C)[C@H]1c1ccccc1,-,16.4µM,?,?,?,?
CCc1ccc(NC(=O)Nc2cnccn2)cc1,-,-,-,-,-,-
CC(C)c1ccc(NC(=S)NCc2cccs2)cc1,-,?,?,23.1µM,11.2µM,?
CC(=O)c1c(-c2ccccc2)[nH]c2ccccc12,?,16µM,?,7.3µM,?,?
Cc1cc(C)c2c(N)c(C(=O)N/N=C/c3cccnc3)sc2n1,-,16µM,?,-,-,-
CNC(=O)COC(=O)c1ccccc1C(=O)c1ccc(Cl)c([N+](=O)[O-])c1,-,5.8µM,5.8µM,?,12µM,23µM
C=C1/C(=C\C=C2/CCC[C@]3(C)[C@@H]([C@H](C)CCCC(C)(C)O)CC[C@@H]23)C[C@@H](O)C[C@@H]1O,.,21µM,-,.,.,.
S=C1SCN(Cc2ccccn2)CN1Cc1ccco1,-,4.11µM,7.31µM,?,?,15.8µM
CCCc1cc(NCC2CCCO2)n2c(nc3ccccc32)c1C#N (stereo not given),-,16µM,?,?,-,-
O=[N+]([O-])c1ccc(OCc2cnc(Cl)s2)c([N+](=O)[O-])c1,6.51µM,?,-,1.16µM,-,-
Cc1ccc(-c2nc(S(=O)(=O)c3ccccc3)c(SCC(=O)NCC3CCCO3)o2)cc1 (stereo not given),-,-,-,-,-,-
CCOc1ccc2c(c1)-c1c(ssc1=S)C(C)(C)N2C(=O)CSC1=NCCS1,-,-,?,8.2µM,-,-
COc1cccc(NC(c2nnc(-c3ccccc3)o2)c2ccc(F)cc2Cl)c1 (stereo not given),-,.,.,-,.,.
CCOC(=O)c1c(S(=O)(=O)NCC(=O)Nc2ccc(F)cc2C)c(C)n(C)c1C,-,.,.,-,.,.
CC(C)=CCN1CCN(Cc2cn(C(C)C)c3ccccc23)CC1CCO (stereo not given),-,-,-,-,-,-
COc1cc(OC)c(N(C)S(=O)(=O)c2cccc(C(=O)NC3=NCCS3)c2)cc1Cl,?,-,?,?,?,16µM
Nc1c(C(=O)Nc2ccc(S(=O)(=O)N3CCCC3)cc2)sc2nc3ccc(OC(F)(F)F)cc3cc12,15µM,?,-,?,?,?
COc1ccc(-n2cc(CNCCc3nc(C)cc(C)n3)c(-c3ccccc3Cl)n2)cc1,-,?,-,?,16.4µM,16.4µM
